# Only some compounds are listed: those with a hit (about 7.3% of all), similar ones and a draw of the others.
# Luc counter: Counterscreen for Luciferase (Kinase-Glo TM) Inhibition | Luciferin 4-monooxygenase (Photuris pensylvanica), Q27757 | Kinase-Glo luciferase, ATP luminescence, 8 min | Potency, µM (titrated, usually from 38.3 µM), for inactives: top-dose activity change, negative = inhibition, hits mostly inhibitors | 200,000 compounds, 0.28% hits | AID 1379, 2008; note: % is set by controls: 0 for no effect and ±100 for the full control effect; nearly all actives have a fitted effect of over 60% in size
#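 Recombinant Kinase-Glo luciferase, 10 uM ATP (linear range), luciferin; imidazole pH 7.2 / KCl / MgCl2 / Tween / BSA buffer; 8 min RT; luminescence.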
# ELG1 genotoxic: qHTS screen for small molecules that induce genotoxicity in human embryonic kidney (HEK293T) cells expressing luciferase-tagged ELG1; Potency, µM (highest dose often 46 µM), for the others: at the highest dose activity change, positive = activation, usual class: activators; HEK293T ELG1-luciferase reporter, luminescence, 16 h; 330,000 compounds, 1.3% hits; AID 504466, 2011; note: % of control where 0% means no effect; nearly all actives have a fitted effect of over 60% in size
#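 Quantitative HTS format in 1536-well plates. HEK293T ELG1-luciferase reporter cells receive test compound and are incubated 16 hr at 37 °C, 5% CO2; ONE-Glo added, 30 min room temperature, then luminescence read.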
# FLuc modulator: qHTS profiling assay for firefly luciferase inhibitor/activator using purifed enzyme and Km concentrations of substrates (counterscreen for miR-21 project); Potency, µM (highest dose often 57.5 µM), inactives show at the highest dose activity change, negative = inhibition, most hits filed as inhibitors; purified FLuc, Km substrates, luminescence inhibition; 360,000 compounds, 6.9% hits;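 note: plate controls were vehicle for no effect and reference inhibitor for full effect; nearly all actives have a fitted effect of over 55% in size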
# Target sequence (P08659 whole entry, looked up): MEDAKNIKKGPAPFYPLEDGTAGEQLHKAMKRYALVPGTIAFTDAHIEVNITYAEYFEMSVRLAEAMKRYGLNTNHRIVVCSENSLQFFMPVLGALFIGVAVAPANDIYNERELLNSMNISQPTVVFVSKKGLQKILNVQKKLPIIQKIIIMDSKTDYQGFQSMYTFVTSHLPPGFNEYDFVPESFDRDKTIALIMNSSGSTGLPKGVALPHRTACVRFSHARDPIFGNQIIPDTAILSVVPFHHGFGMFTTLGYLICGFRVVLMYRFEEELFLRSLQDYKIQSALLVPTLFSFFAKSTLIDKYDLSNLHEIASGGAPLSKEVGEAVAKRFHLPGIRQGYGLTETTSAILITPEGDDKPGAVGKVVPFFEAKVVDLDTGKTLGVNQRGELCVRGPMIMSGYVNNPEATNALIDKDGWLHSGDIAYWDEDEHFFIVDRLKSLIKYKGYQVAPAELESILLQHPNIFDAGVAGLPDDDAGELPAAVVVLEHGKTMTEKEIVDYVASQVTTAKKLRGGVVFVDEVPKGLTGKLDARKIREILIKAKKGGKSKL
#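 Biochemical qHTS of compounds, final roughly 60 µM downward over six points, against 10 nM purified firefly luciferase using Km concentrations of substrates (10 uM D-luciferin, 10 uM ATP) in Tris acetate pH 7.5 buffer; luminescence output.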
# SMN2 splice up: qHTS Assay for Enhancers of SMN2 Splice Variant Expression; HEK293 SMN2-luciferase splicing reporter, luminescence, 30-36 h; Potency, µM (top dose mostly 46.1 µM), without a hit: at the top dose activity change, positive = activation, usual class: activators; 210,000 compounds, 2.8% hits; AID 1458, 2008; note: % of control where 0% means no effect; nearly all actives have a fitted effect of over 55% in size
#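 HEK293 cells carry an SMN2 […]–luciferase reporter in which exon 7 inclusion puts luciferase in frame. Cells were plated 10-12 h before compound addition, then incubated 30-36 h at 37C. ONE-Glo luminescence was read; sodium butyrate at 4.5 mM final served as control.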
# Rab9 prom act: qHTS Assay for Rab9 Promoter Activators. Huh7 Rab9 promoter-luciferase reporter, luminescence, 24 h. Potency, µM (highest dose often 9.22 µM), inactives show at the highest dose activation, negative = inhibition, most hits filed as activators. 320,000 compounds, 2.8% hits; note: % of control where 0% means no effect; nearly all actives have a fitted effect of over 60% in size
#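 Cell-based reporter: Huh7 stable for Rab9 promoter-driven luciferase, plated in reduced-serum medium with 10% FBS at 1500 cells/well, compound-treated 24 h at 37 °C, luminescence read after 10 min reagent.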
# NPC1 promoter act: qHTS Assay for NPC1 Promoter Activators | Huh7 NPC1 promoter luciferase reporter, 24 h | Potency, µM (series often up to 9.22 µM), inactives show at the highest dose activation, hits mostly activators | 320,000 compounds, 2.4% hits | AID 485313, 2010; note: % of control where 0% means no effect; nearly all actives have a fitted effect of over 60% in size
#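 NPC1 promoter–luciferase Huh7 cells; 24 h compound; luminescence.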
# An asterisk follows results filed as active; ? = inconclusive; · = no result shown; [ ] = remark or other dose. Calls come from the whole dose curve; as a rule, active = well fitted curve in the direction sought with a large enough effect; inconclusive = small, poorly fitted or top-dose-only effect, or another doubt; inactive = no such curve, though single readings can be large; an effect the other way counts as inactive or inconclusive. Potency is the fitted concentration of half-maximal effect.
SMILES,Luc counter,ELG1 genotoxic,FLuc modulator,SMN2 splice up,Rab9 prom act,NPC1 promoter act
COc1ccc(OC)c(NC(=O)Cn2cnc3sc(C)c(S(=O)(=O)N4CCN(c5ccccc5OC)CC4)c3c2=O)c1,·,·,-0.6%,7.9%,·,·
CC(=O)N1CCCc2cc(S(=O)(=O)N3CCC(C(=O)NCc4cccc(C)c4)CC3)ccc21,·,·,-1.4%,·,·,·
CCOC(=O)c1ccc2c(c1)n(CC)c(C)[n+]2CC,-3.5%,-1.8%,-2.7%,-6.1%,-1.4%,0.3%
CCc1ccccc1NC(=O)c1ccc2c(c1)nnn2C1CCCC1,·,·,-8.7%,·,·,·
COc1c(OC(C)=O)ccc(/C=C/c2ccc3cccc(OC)c3n2)c1[N+](=O)[O-],5.8%,6.1%,12µM*,22.9%,21.5%,21.8%
O=C(NCc1ccccc1)c1cccc(COc2ccc3c(c2)CCC3)c1,3.0%,0.651µM*,1.35µM*,1.26µM*,0.355µM*,0.355µM*
COc1ccccc1-n1cnc2cc(NC(=O)c3ccco3)ccc21,15.9%,?,?,10µM*,-5.6%,-13.1%
CC1CCN(CCNC(=O)c2ccc(Cn3c(SCc4ccccc4)nc4cccnc43)cc2)CC1,·,·,12µM*,1.8%,·,·
CN1CCN(CC(=O)N2c3ccccc3Sc3cc4ccccc4cc32)CC1,0.3%[7.66 µM],·,·,-10.8%[9.22 µM],·,·
CSc1ccc(C2CC(=O)Oc3c2c(=O)n(C)c2ccccc32)cc1 (configuration not stated),·,·,?,9.3%,·,·
Cc1ccc(-n2nc3ccc(NC(=O)/C=C/c4ccco4)cc3n2)cc1,16.1%,?,?,14.1µM*,?,?
CCCC(=O)Nc1nnc(/C=C/c2ccc(OC)cc2)s1,·,2.4%,?,·,17.3%,22.5%
CCCc1ccc(/C=C2\C(=O)c3ccccc3C(O)=C2C(=O)OCC)cc1,-6.3%,?,3.38µM*,10µM*,1.8%,16.0%
O=C1C(=C2SCCCS2)CC/C1=C\c1ccc(F)cc1,11.2µM*,?,0.0675µM*,-78.5%,?,?
CCOc1ccc2nc(NC(=O)c3ccc(OCC4CCCO4)cc3)sc2c1 (configuration not stated),0.3%,-0.8%,2.69µM*,?,15.5%,26.7%
O=S(=O)(Nc1nc2ccccc2nc1Nc1ccc(N2CCOCC2)cc1)c1cc(Cl)ccc1Cl,3.0%,-3.6%,15.1µM*,-71.9%,-7.8%,-5.3%
COc1cc(Cl)c(NC(=O)CN(C)S(=O)(=O)c2ccc3c(c2)CCCC(=O)N3)c(OC)c1,·,·,0.6%,·,·,·
Cc1ccc(NC(=O)/C(C#N)=C/c2ccccc2Cl)cc1C,·,·,10.7µM*,-6.8%,·,·
O=C(N/N=C/c1c(F)cccc1Cl)c1cc(C2CC2)[nH]n1,·,?,16.9µM*,·,?,?
COc1ccc(OCc2cc(C(=O)N3CCCC(CO)C3)no2)c2ccccc12 (configuration not stated),·,?,8.49µM*,·,3.98µM*,3.98µM*
Cc1cc(C)cc(NC(=O)CSc2oc(-c3cccs3)nc2S(=O)(=O)c2ccccc2)c1,·,·,3.5%,28.7%,·,·
Cn1ccnc1SCc1cn2ccccc2n1,-11.5%,?,16.9µM*,?,3.16µM*,3.16µM*
C[N+]1(NCC[N@@+]2(C)CCc3ccccc3C2)CCCCC1,-1.2%[7.66 µM],·,·,-4.5%[9.22 µM],·,·
COc1ccc(NC(=O)n2ncc3c(C)cccc32)cc1,·,?,3.01µM*,·,0.1µM*,0.0891µM*
COc1cc(NC(=O)CSc2nc3nc(C)c(Cc4ccccc4)c(C)n3n2)cc(OC)c1OC,·,·,-1.6%,·,·,·
SMILES,Luc counter,ELG1 genotoxic,FLuc modulator,SMN2 splice up,Rab9 prom act,NPC1 promoter act
COc1ccc(/C=C/C(=O)NC(=S)NNC(=O)c2cnccn2)cc1,·,?,16.9µM*,·,-23.8%,-15.4%
CN(C)c1ccc(C(=O)N/N=C/c2ccccn2)cc1,·,?,13.5µM*,·,2.51µM*,2.82µM*
COc1ccc(-c2nnc3sc(COc4ccc(C)cc4)nn23)cc1,-1.8%,0.5%,?,-1.4%,-4.8%,2.3%
O=[N+]([O-])c1ccc(COc2ccccc2/C=N/O)cc1,-2.1%,12.6%,?,15.8µM*,?,?
Clc1cccc(-c2ccc(CNCc3ccccn3)o2)c1,·,-9.6%,?,·,9.7%,0.4%
COc1cc(N2Cc3ccccc3C2)ccc1C=O,·,3.98µM*,21.3µM*,·,?,?
N#C/C(=C\c1ccc(O)c(O)c1)C(=O)N1CCc2ccccc21,·,-5.5%,?,·,-10.5%,-11.3%
COc1ccc(CCNC(=O)C(CC(C)C)N2Cc3ccccc3C2=O)c(OC)c1OC (configuration not stated),·,·,3.9%,·,·,·
O=C(Nc1ccccc1Cl)c1ccc(Cl)cc1Cl,2.6%,26.0%,13.5µM*,11.0%,25.6%,10.7%
COc1ccc(CCc2nnc(CCC(=O)NCc3cc(C(C)C)no3)o2)cc1,-0.3%,?,16.9µM*,?,?,26.9%
Cc1cc(C)c2c(CC(=O)Nc3ccccc3C(F)(F)F)coc2c1,·,·,-2.5%,9.9%,·,·
O=C(Nc1ccc(SC(F)F)cc1)C12CCC(CC1)C2,-0.9%,5.9%,10.7µM*,16.4%,29.7%,27.7%
COc1ccc(NC2=Nc3cccc4cccc2c34)cc1OC,-0.9%,-2.6%,?,-8.8%,-2.5%,6.0%
CC(=O)c1cccc(NC(=O)c2cc3ccccn3n2)c1,-12.5%,18.4µM*,3.38µM*,24.1%,3.98µM*,1.78µM*
O=C1ON=C(c2ccccc2)/C1=C/c1ccc(OS(=O)(=O)c2ccccc2)cc1,2.8%,2.3%,-19.0%,-16.9%,-0.6%,0.5%
Brc1ccc(-c2ccc(C3Nc4cccc5cccc(c45)N3)o2)cc1,·,-2.3%,-4.9%,·,3.7%,-2.9%
COc1ccccc1NC(=O)c1ccc(COc2ccc3c(c2)CCC3)cc1,4.0%,6.7%,-2.1%,11.2µM*,23.7%,20.6%
COc1ccc(/C=N/NC(=O)c2ccc3nc[nH]c3c2)c(OC)c1OC,·,-4.2%,-19.9%,·,-1.1%,-5.4%
CN(C)S(=O)(=O)c1cccc(C(=O)Nc2ccc3c(c2)CCC3)c1,·,3.98µM*,1.69µM*,·,0.631µM*,1.26µM*
CC(C)C1N=C(c2ccc3c(c2)OCO3)CC(c2ccccc2O)N1 (configuration not stated),-10.4%,17.9%,10.7µM*,-1.0%,?,?
NNC(=O)c1ccc(CSc2nc3ccccc3s2)cc1,1.7%,7.4%,16.9µM*,-3.2%,15.7%,0.7%

# Screening results: PubChem, National Center for Advancing Translational Sciences (NCATS)
